The source of these data is PubChem BioAssay (NCI).

Where “and” joins values, the source holds several entries; their conditions need not be identical. Equal values may be shown once. The panel holds about 79,000 compounds, 15% with a hit somewhere; the sample as a whole holds those more often. A number with no mark means an inactive call. Calls of active or inactive are those of the source. Rule as the data show it: active = growth inhibition above about 70%; inactive = the rest.

Experiment [1] can be described thus: NCI Yeast Anticancer Drug Screen. Data for the rad50 strain (AID 155).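 Also: 0% = growth of vehicle-only cultures of the same strain.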 The note with it: S. cerevisiae rad50 strain growth inhibition; at 50.0 µM; active compounds read high. In short, it runs like this: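 Readout: growth inhibition relative to vehicle-treated cultures. Compound exposure was carried out in a genetically defined yeast strain deficient in DNA damage repair.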

Experiment [2] in a line: NCI Yeast Anticancer Drug Screen. Data for the mec2-1 strain (AID 157). The note with it: S. cerevisiae mec2-1 strain, at 50.0 µM, active compounds read high. In short, it runs like this:
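Strain: mec2-1 (DNA repair/cell cycle alteration). Compound exposure, then growth measured; inhibition expressed relative to vehicle.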

A short description of experiment [3]: NCI Yeast Anticancer Drug Screen. Data for the sgs1 mgt1 strain (AID 161).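 Also: 0% = growth of cultures given vehicle only.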 The note with it: S. cerevisiae sgs1 mgt1 strain, at 50.0 µM, active compounds read high. In short, it runs like this:
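Read-out: growth inhibition vs vehicle controls. Cells: mutant yeast strain deficient in DNA damage repair.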

Experiment [4] can be described thus: NCI Yeast Anticancer Drug Screen. Data for the cln2 rad14 strain (AID 165).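 Also: 0% = growth equal to vehicle treated cultures.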 The note with it: S. cerevisiae cln2 rad14 strain, at 50.0 µM, active compounds read high. In short, it runs like this: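 Compounds are applied to the cln2 rad14 yeast strain, and growth is then compared with that of vehicle-treated cultures to give inhibition.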
A short description of experiment [5]: NCI Yeast Anticancer Drug Screen. Data for the bub3 strain (AID 167). The note with it: S. cerevisiae bub3 mutant strain, at 50.0 µM, active compounds read high. The essentials: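 Readout: yeast growth inhibition, expressed relative to vehicle-only wells. The test organism is a mutant strain from a panel with lesions in DNA repair or checkpoint genes.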
Experiment [6] can be described thus: NCI Yeast Anticancer Drug Screen. Data for the mlh1 rad18 strain (AID 175). The conditions noted are these: S. cerevisiae mlh1 rad18 strain growth inhibition; at 50.0 µM; active compounds read high. The essentials: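 Read-out is yeast growth inhibition, calculated against vehicle-only controls. The compound was applied to a strain engineered with DNA damage repair alterations.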

Take `Cc1[nH]c2cc([N+](=O)[O-])ccc2c1[N+](=O)[O-]`: the growth inhibition in experiment [1] was 44.6% and 36.9%; in experiment [2] it was 32.2% and 25.4%; in experiment [3] it was 26% and 38.3%; in experiment [4], 24.9% and 9.1%; in experiment [5], -4.65% and -4.55%; in experiment [6] it was 59% and 41.8%.
As for `N/C(=N\N=C\c1ccccc1O)N[N+](=O)[O-]`, the growth inhibition in experiment [1] was -17.5%; in experiment [2], -22.9%; in experiment [3], -14.8%; in experiment [4], -108%; in experiment [5] it was -19.2%; in experiment [6], -5.85%.
As to `N#CC(C#N)=Cc1ccccc1F`, the growth inhibition was 15.5% in experiment [1]; 7.1% in experiment [2]; 12.2% in experiment [3]; 15.2% in experiment [4]; 10.6% in experiment [5]; 12.7% in experiment [6].
Take `CCCCOP(=O)(OCCCC)Oc1cccc([N+](=O)[O-])c1`: the growth inhibition in experiment [1] was 6.6%; in experiment [2] it was 46.1%; in experiment [3], 18.9%; in experiment [4], 28.2%; in experiment [5], 42.3%; in experiment [6], 14.5%.
For the compound `CN1C2C=CC1c1c(C3=NC(C)(C)CO3)cccc12` (centres undefined), the growth inhibition in experiment [1] is -8.15%; in experiment [2], -8.05%; in experiment [3], -7.95%; in experiment [4] it was -36%; in experiment [5], 6.85%; in experiment [6] it was 2.6%.
Take `CC1(C(=O)O)C2[Se]c3[se]ccc3C2C1(C)C(=O)O` (centres undefined): the growth inhibition was -3.45% in experiment [1]; -12.7% in experiment [2]; -3.5% in experiment [3]; -12.2% in experiment [4]; 1.8% in experiment [5]; -4.55% in experiment [6].
For the compound `O=C(CN1CCCCC1)c1ccc(Br)cc1`, the growth inhibition in experiment [1] is 15.7%; in experiment [2], 6.1%; in experiment [3], 9.4%; in experiment [4], -20.9%; in experiment [5] it was -12.4%; in experiment [6] it was 9.55%.
`CCOS(=O)(=O)OCC`: the growth inhibition in experiment [1] is 1.2%; in experiment [2] it was -12.1%; in experiment [3] it was 4.25%; in experiment [4], -0.45%; in experiment [5] it was -10.8%; in experiment [6], 14.2%.
In the case of `C1CC[N-]CC1.CC(=N\O)/C(C)=N/O.CC(=N\O)/C(C)=N/O.N#C[CH-]CC#N.[Co+2]`, the growth inhibition in experiment [1] is 31.4%; in experiment [2] it was 19.2%; in experiment [3] it was 25.3%; in experiment [4], -19.4%; in experiment [5], 28.5%; in experiment [6] it was 38.9%.
Consider `CCOC(=O)Oc1c(Cl)cc(S(=O)(=O)F)cc1Cl`, for which the growth inhibition in experiment [1] is 99.6% (active); in experiment [2] it was 99.8% (active); in experiment [3], 99.6% (active); in experiment [4], 99.5% (active); in experiment [5], 99.7% (active); in experiment [6], 99.5% (active).
With `CN(C)CCNC(=O)c1cccc(COC(=O)Nc2ccc(N(CCCl)CCCl)cc2)c1[N+](=O)[O-]`, the growth inhibition in experiment [1] is -3.55%; in experiment [2], -15.8%; in experiment [3] it was 1.2%; in experiment [4], -49.8%; in experiment [5] it was -3.65%; in experiment [6], -11.9%.
For `N#CCCCCCl`, the growth inhibition in experiment [1] was 19.4%; in experiment [2] it was 10.9%; in experiment [3] it was 16.3%; in experiment [4], 25.2%; in experiment [5], 13.6%; in experiment [6], 28.9%.
On to `CCCCCCCCCCCCBr`, for which the growth inhibition in experiment [1] is 10.7%; in experiment [2] it was -7.4%; in experiment [3], -5.1%; in experiment [4] it was -12.7%; in experiment [5], -10.3%; in experiment [6] it was -1.05%.
Regarding `COCC1OC(OC2C3=C(C(C)C)CCC3(C)/C=C3\C(CCC3(O)COC)C(C)C2O)C(O)C2OC3OC12OC3(C)C1CO1` (centres undefined), the growth inhibition in experiment [1] was 28.1%; in experiment [2] it was 7.75%; in experiment [3], 21%; in experiment [4] it was 35.2%; in experiment [5] it was 31.6%; in experiment [6], -78%.
For the compound `O=C1NC(=O)C(Br)C(=O)N1` (tested in a mixture with another compound), the growth inhibition is -8.5% in experiment [1]; 8.95% in experiment [2]; 0.5% in experiment [3]; -19.6% in experiment [4]; -1.95% in experiment [5]; -0.3% in experiment [6].
Regarding `CC(=O)[O-].CC(=O)[O-].CC(=O)[O-].CC(=O)[O-].[Mo+2].[Mo+2]`, the growth inhibition is -6.5% in experiment [1]; 2.1% in experiment [2]; 0.1% in experiment [3]; 3.25% in experiment [4]; 1.85% in experiment [5]; 5.6% in experiment [6].
Take `O=c1[nH]c(=S)[nH]c(O)c1/C=C1\C=CC=N1`: the growth inhibition is -22.9% in experiment [1]; -3.95% in experiment [2]; -3.45% in experiment [3]; 1.85% in experiment [4]; 3.3% in experiment [5]; -14.1% in experiment [6].
On to `NC(C(=O)[O-])C(=O)[O-].NC1CCCCC1N.[Pt+4]`, for which the growth inhibition in experiment [1] is 7.35%; in experiment [2], -5.95%; in experiment [3] it was 5.75%; in experiment [4], -31.6%; in experiment [5], -17.9%; in experiment [6] it was -3.2%.
In the case of `Cc1cccc2c(=O)c([Se]c3coc4c(C)cccc4c3=O)coc12`, the growth inhibition in experiment [1] was -12.4%; in experiment [2] it was -15.2%; in experiment [3], -48.2%; in experiment [4], -5.8%; in experiment [5] it was -13.2%; in experiment [6], -30.1%.
